# From PubChem BioAssay (EPA / NIEHS)
# Several values for one entry are separate records, joined by “and”; a condition that tells them apart may be missing. Equal entries are not always repeated. Records with an inconclusive call do not appear. Some compounds were tested as several samples or in several runs, with calls that do not always agree. Activity calls are given as the source filed them. The calls were made as follows, unless noted: active = hit-call score of the fitted dose curve at least 0.9, where 1 is the maximum; inactive = score below 0.9.
# Experiments:
# [1] = read-out: Interleukin 17F (IL17F), IL17F (gene 112744); test: BSK_BT_xIL17F: BioMAP Diversity Plus: BT Assay for Interleukin 17F (IL17F) Biomarker Activity (AID 2284243); conditions: primary human B cells with PBMC
# Summary of the method: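 Luminex readout of IL-17F secretion, 24 h; cells: human B cells with PBMC; positive-direction analysis, DMSO control.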
# [2] = read-out: Actin alpha 1 (ACTA1), ACTA1 (gene 58); test: BSK_MyoF_ACTA1: BioMAP Diversity Plus: MyoF Assay for Actin alpha 1 (ACTA1) Biomarker Activity (AID 2284244); conditions: primary human lung fibroblasts
# Summary of the method: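 alpha-SMA levels read by ELISA against DMSO baseline, 24 h post-dose, in primary human lung fibroblasts. Parallel cultures stained with 0.1% SRB after 10% TCA fixation (560 nm) to flag overt cytotoxicity.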
# [3] = read-out: Interleukin 2 (IL2), IL2 (gene 3558); test: BSK_BT_xIL2: BioMAP Diversity Plus: BT Assay for Interleukin 2 (IL2) Biomarker Activity (AID 2284245); conditions: primary human B cells with PBMC
# Summary of the method: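 Secreted IL-2 was read by Luminex xMAP from B cells co-cultured with PBMC (human primary) 24 h post-dosing; activity was analysed as gain of signal relative to DMSO vehicle.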
# [4] = read-out: Basic fibroblast growth factor (bFGF), FGF2 (gene 2247); test: BSK_MyoF_bFGF: BioMAP Diversity Plus: MyoF Assay for Basic fibroblast growth factor (bFGF) Biomarker Activity (AID 2284246); conditions: primary human lung fibroblasts
# Summary of the method: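 bFGF was measured by ELISA in primary human lung fibroblasts 24 h after chemical addition. Signal was analysed as positive-direction change relative to DMSO baseline.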
# [5] = read-out: Collagen IV, COL4A1 (gene 1282); test: BSK_MyoF_CollagenIV: BioMAP Diversity Plus: MyoF Assay for Collagen IV Biomarker Activity (AID 2284247); conditions: primary human lung fibroblasts
# Summary of the method: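 Collagen IV quantified by ELISA in human lung fibroblast cultures 24 h after chemical treatment, with DMSO as baseline. Parallel SRB staining (0.1% SRB after TCA fixation, 560 nm) flags overt cytotoxicity.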
# [6] = read-out: Monokine induced gamma interferon (MIG), CXCL9 (gene 4283); test: BSK_KF3CT_MIG: BioMAP Diversity Plus: KF3CT Assay for Monokine induced gamma interferon (MIG) Biomarker Activity (AID 2284248); conditions: primary human keratinocytes with fibroblasts
# Summary of the method: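 MIG in dosed human skin co-cultures was measured by ELISA at 24 h, relative to DMSO.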
# [7] = read-out: Vascular cell adhesion molecule 1 (VCAM1), VCAM1 (gene 7412); test: BSK_BF4T_VCAM1: BioMAP Diversity Plus: BF4T Assay for Vascular cell adhesion molecule 1 (VCAM1) Biomarker Activity (AID 2284249); conditions: primary human bronchial epithelial cells with fibroblasts
# Summary of the method: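 Cell-surface VCAM-1 quantified by ELISA after 24 h chemical exposure of human bronchial epithelial/dermal fibroblast co-cultures, with SRB staining in parallel wells for cytotoxicity; DMSO baseline, positive-direction fitting.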
# [8] = read-out: Collagen I, COL1A1 (gene 1277); test: BSK_hDFCGF_CollagenI: BioMAP Diversity Plus: hDFCGF Assay for Collagen I Biomarker Activity (AID 2284250); conditions: primary human foreskin fibroblasts
# Summary of the method: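 Collagen I quantified by ELISA 24 h after chemical dosing of human dermal fibroblast primary cells, with parallel SRB staining (0.1%, TCA-fixed, 560 nm) for overt cytotoxicity.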
# [9] = read-out: Interferon-inducible T-cell alpha chemoattractant (ITAC), CXCL11 (gene 6373); test: BSK_hDFCGF_ITAC: BioMAP Diversity Plus: hDFCGF Assay for Interferon-inducible T-cell alpha chemoattractant (ITAC) Biomarker Activity (AID 2284251); conditions: primary human foreskin fibroblasts
# Summary of the method: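 Chemical dosing of primary human foreskin fibroblast cultures preceded ELISA measurement of I-TAC at 24 h. Response was analysed in the positive direction using DMSO as baseline, while parallel SRB staining measured cytotoxicity.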
# [10] = read-out: Plasminogen activator inhibitor-1 (PAI1), SERPINE1 (gene 5054); test: BSK_KF3CT_PAI1: BioMAP Diversity Plus: KF3CT Assay for Plasminogen activator inhibitor-1 (PAI1) Biomarker Activity (AID 2284252); conditions: primary human keratinocytes with fibroblasts
# Summary of the method: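 PAI-1 levels quantified by ELISA after 24 h compound exposure of primary human skin keratinocytes co-cultured with fibroblasts. Activity is the gain relative to DMSO; cytotoxicity tracked in parallel cultures via SRB staining.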
# [11] = read-out: Monocyte Chemoattractant Protein-1 (MCP1), CCL2 (gene 6347); test: BSK_IMphg_MCP1: BioMAP Diversity Plus: IMphg Assay for Monocyte Chemoattractant Protein-1 (MCP1) Biomarker Activity (AID 2284253); conditions: primary human endothelial cells with macrophages
# Summary of the method: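 ELISA readout of MCP-1 at 24 hours in IMphg co-cultures of venular endothelial cells and macrophages, normalised to DMSO; parallel cultures stained with sulforhodamine B for overt cytotoxicity.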
# [12] = read-out: Interleukin-8 (IL8), CXCL8 (gene 3576); test: BSK_KF3CT_IL8: BioMAP Diversity Plus: KF3CT Assay for Interleukin-8 (IL8) Biomarker Activity (AID 2284254); conditions: primary human keratinocytes with fibroblasts
# Summary of the method: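 Using parallel SRB-stained cultures to flag overt toxicity, the study quantified IL-8 by ELISA in human keratinocyte–foreskin fibroblast co-cultures 24 h after dosing, with DMSO as negative control and baseline.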
# [13] = read-out: Plasminogen activator inhibitor-1 (PAI1), SERPINE1 (gene 5054); test: BSK_MyoF_PAI1: BioMAP Diversity Plus: MyoF Assay for Plasminogen activator inhibitor-1 (PAI1) Biomarker Activity (AID 2284256); conditions: primary human lung fibroblasts;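 as to outcome: PAI-1 protein level measured by ELISA in fibroblast cultures; PAI-1 read 24 h after compound addition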
# Summary of the method: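 In this multiplexed primary-cell system, fibroblasts from human lung received compound for 24 h before ELISA detection of PAI-1; overt toxicity was checked by SRB (0.1%, TCA-fixed, 560 nm) in parallel wells.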
# CD69, CD69 (gene 969) = test: BSK_IMphg_CD69: BioMAP Diversity Plus: IMphg Assay for CD69 Biomarker Activity (AID 2284257); conditions: primary human endothelial cells with macrophages
# Summary of the method: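 Readout is ELISA for CD69 in primary human venular endothelial cell/macrophage co-culture, taken at 24 h post-dosing. SRB staining of parallel cultures gauged overt cytotoxicity; signal increase versus DMSO defined activity.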
# [14] = read-out: Eotaxin 3, CCL26 (gene 10344); test: BSK_BF4T_Eotaxin3: BioMAP Diversity Plus: BF4T Assay for Eotaxin 3 Biomarker Activity (AID 2284258); conditions: primary human bronchial epithelial cells with fibroblasts
# Summary of the method: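 ELISA measurement of Eotaxin-3 after 24 h chemical exposure in a bronchial epithelial/dermal fibroblast co-culture, with DMSO as baseline. Parallel SRB staining (0.1% SRB after 10% TCA fixation, 560 nm) flagged overt cytotoxicity.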
# [15] = read-out: Monocyte Chemoattractant Protein-1 (MCP1), CCL2 (gene 6347); test: BSK_BF4T_MCP1: BioMAP Diversity Plus: BF4T Assay for Monocyte Chemoattractant Protein-1 (MCP1) Biomarker Activity (AID 2284259); conditions: primary human bronchial epithelial cells with fibroblasts
# Summary of the method: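 MCP-1 ELISA readout taken 24 h after dosing in the BF4T system (bronchial epithelial cells plus dermal fibroblasts). Parallel SRB total-protein staining flagged cytotoxicity; DMSO served as baseline, positive fitting direction.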
# [16] = read-out: Intercellular Adhesion Molecule 1 (ICAM1), ICAM1 (gene 3383); test: BSK_BF4T_ICAM1: BioMAP Diversity Plus: BF4T Assay for Intercellular Adhesion Molecule 1 (ICAM1) Biomarker Activity (AID 2284260); conditions: primary human bronchial epithelial cells with fibroblasts
# Summary of the method: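 ICAM-1 levels measured by ELISA after 24 h chemical treatment of bronchial epithelial cell/dermal fibroblast co-cultures, read against DMSO baseline. Overt cytotoxicity checked in parallel cultures by sulforhodamine B staining.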
# [17] = CCTE_Mundy_HCI_hNP1_CellTiter: CCTE's Cell Titer-Glo 2 Assay in human neuroprogenitor cells for Viability, Mundy Lab (AID 2284241; active = hit-call score of the fitted dose curve at least 0.9, where 1 is the maximum)
# Summary of the method: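 Measures ATP content in human neural progenitors derived from WA09 embryonic cells. Read-out at 26.5 hours after dosing, with DMSO serving as the negative control and baseline.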
# [18] = read-out: Macrophage Inflammatory Protein-1 Alpha (MIP1a), CCL3 (gene 6348); test: BSK_IMphg_MIP1a: BioMAP Diversity Plus: IMphg Assay for Macrophage Inflammatory Protein-1 Alpha (MIP1a) Biomarker Activity (AID 2284255); conditions: primary human endothelial cells with macrophages
# Summary of the method: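 MIP-1a protein levels were quantified by ELISA after 24 h treatment of human endothelial cell–macrophage co-cultures, compared with DMSO. Parallel cultures were fixed with TCA and stained with 0.1% SRB to gauge overt cytotoxicity.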
structure (smiles),measurement,setting,value
C=CC(F)(F)C(F)(F)C(F)(F)C(F)(F)C(F)(F)C(F)(F)C(F)(F)C(F)(F)C=C,outcome,[1],inactive
same,outcome,[2],inactive
same,outcome,[3],inactive
same,outcome,[4],inactive
same,outcome,[5],inactive
same,outcome,[6],inactive
same,outcome,[7],inactive
same,outcome,[8],inactive
same,outcome,[9],inactive
same,outcome,[10],inactive
same,outcome,[11],inactive
same,outcome,[12],inactive
same,outcome,[13],inactive
same,outcome,"CD69, CD69 (gene 969)",inactive
same,outcome,[14],inactive
same,outcome,[15],inactive
same,outcome,[16],inactive
C=CC(=O)OCC(F)(F)C(F)(F)C(F)(F)C(F)(F)C(F)(F)C(F)(F)C(F)(F)F,AC50,[1],6.72 µM (active) and 18.4 µM (active)
same,outcome,[2],inactive
same,outcome,[3],inactive
same,outcome,[4],inactive
same,outcome,[5],inactive
same,outcome,[6],inactive
same,outcome,[7],inactive
same,outcome,[8],inactive
same,outcome,[9],inactive
same,outcome,[10],inactive
same,outcome,[11],inactive
same,outcome,[12],inactive
same,outcome,[13],inactive
same,outcome,"CD69, CD69 (gene 969)",inactive
same,outcome,[14],inactive
same,outcome,[15],inactive
same,outcome,[16],inactive
O=C(O)C(F)(F)C(F)(F)OC(F)(F)F,outcome,[17],inactive
same,outcome,[1],inactive
same,outcome,[2],inactive
same,outcome,[3],inactive
same,outcome,[4],inactive
same,outcome,[5],inactive
same,outcome,[6],inactive
same,outcome,[8],inactive
same,outcome,[9],inactive
same,outcome,[10],inactive
same,outcome,[11],inactive
same,outcome,[12],inactive
same,outcome,[13],inactive
same,outcome,"CD69, CD69 (gene 969)",inactive
same,outcome,[14],inactive
same,outcome,[15],inactive
same,outcome,[16],inactive
FC(F)(F)C(F)(F)C(F)(F)C(F)(F)C(F)(F)C(F)(F)CCS,outcome,[1],inactive
same,outcome,[2],inactive
same,outcome,[3],inactive
same,outcome,[4],inactive
same,outcome,[5],inactive
same,outcome,[6],inactive
same,outcome,[7],inactive
same,outcome,[8],inactive
same,outcome,[9],inactive
same,outcome,[10],inactive
same,outcome,[11],inactive
same,outcome,[12],inactive
same,AC50,[13],0.0795 µM (active)
same,outcome,[13],inactive
same,outcome,"CD69, CD69 (gene 969)",inactive
same,outcome,[14],inactive
same,outcome,[15],inactive
same,outcome,[16],inactive
O=C(Cl)C(F)(F)C(F)(F)C(F)(F)C(F)(F)C(F)(F)C(F)(F)C(F)(F)C(F)(F)F,outcome,[1],inactive
same,AC50,[2],23.6 µM (active) and 43.7 µM (active) and 30 µM (active)
same,outcome,[3],inactive
same,outcome,[4],inactive
same,AC50,[5],18.7 µM (active) and 20.4 µM (active) and 21.3 µM (active)
same,outcome,[6],inactive
same,outcome,[8],inactive
same,AC50,[9],20.4 µM (active) and 48.2 µM (active) and 30 µM (active)
same,AC50,[10],41.1 µM (active) and 38.8 µM (active) and 22.7 µM (active)
same,AC50,[11],51.4 µM (active)
same,outcome,[11],inactive
same,AC50,[12],30 µM (active)
same,outcome,[12],inactive
same,AC50,[18],23 µM (active)
same,outcome,[18],inactive
same,AC50,[13],30 µM (active)
same,outcome,[13],inactive
same,AC50,"CD69, CD69 (gene 969)",55.1 µM (active) and 33.8 µM (active) and 45.9 µM (active)
same,AC50,[14],41.7 µM (active) and 39.5 µM (active) and 45.8 µM (active)
same,AC50,[15],45.5 µM (active)
same,outcome,[15],inactive
same,outcome,[16],inactive
CCCCCCCCC(F)(F)C(F)(F)C(F)(F)C(F)(F)C(F)(F)C(F)(F)F,outcome,[1],inactive
same,outcome,[2],inactive
same,outcome,[3],inactive
same,outcome,[4],inactive
same,outcome,[5],inactive
same,outcome,[6],inactive
same,outcome,[7],inactive
same,outcome,[8],inactive
same,outcome,[9],inactive
same,outcome,[10],inactive
same,outcome,[11],inactive
same,outcome,[12],inactive
same,outcome,[18],inactive
same,outcome,[13],inactive
same,outcome,"CD69, CD69 (gene 969)",inactive
same,outcome,[14],inactive
same,outcome,[15],inactive
same,outcome,[16],inactive
